Laboratory results: PubChem BioAssay AID1259415 (National Center for Advancing Translational Sciences (NCATS), 2018)
Where “and” joins values, the source holds several entries; their conditions need not be identical. Equal values may be shown once. Out of some 410,000 compounds screened, about 18,000 (4.4%) were called active. Another 7% or so got no clear call; they are omitted. No stated cut-off is given here; in the data, active means activity change below about -60%; inconclusive means no clear call, values can overlap the other calls; inactive means above about -39%. Many of the other results were omitted from the sample, so actives are more common in it than they were.

Experiment: qHTS Assay for inhibitors of the human cytomegalovirus (HCMV)
Details: HFF cells, HCMV-luciferase reporter, 72 h; at 57.5 µM; stronger effect = lower value
Outline: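 Steps: HFFs plated, 16 h 37C; compounds added; HCMV-luciferase added to MOI 1 PFU/cell; 72 h 37C; OneGlo reagent, 5 min room temperature; luminescence read, normalized to controls.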
On the % scale 0 is the no-effect control and ±100 the full control effect.

Row | Structure (SMILES) | activity change, negative = inhibition
1 | O=C(Nc1ccc(OCC(=O)N2CCOCC2)cc1)c1cc(F)c(F)cc1Cl | 4.25% (inactive)
2 | O=C(Cc1ccc(Cl)cc1)Nc1ccc2nn(-c3ccc(Cl)cc3)nc2c1 | 21.1% (inactive)
3 | COc1ccc(CNC(=O)c2cc3c(=O)[nH]c4ccc(C)cc4c3s2)c(OC)c1 | -17.4% (inactive)
4 | Cc1nn(C)cc1/C=C1\CCC/C(=C\c2cn(C)nc2C)C1=O | -22.6% (inactive)
5 | O=C(COc1ccc(S(=O)(=O)N2CCCC2)cc1[N+](=O)[O-])N1CCCCC1 | -8.38% (inactive)
6 | COc1ccccc1N1CCN(C(=O)c2ccc(Cl)c(S(=O)(=O)N3CCCC3)c2)CC1 | -64.9% (active)
7 | Cc1onc(-c2ccccc2Cl)c1C(=O)N(Cc1ccc(N(C)C)cc1)C(C)C | -25.9% (inactive)
8 | NCCCCCC(=O)N/N=C/c1ccc2nccnc2c1 | -14.8% (inactive)
9 | CCC(CC)C(=O)Nc1ccc(S(=O)(=O)Nc2nccs2)cc1 | -32.7% (inactive)
10 | CCOC(=O)C1(Cc2cccc(OC)c2)CCN(C(C)COC)CC1 (stereo unspecified) | -7.28% (inactive)
11 | CCOc1ccc(/C(O)=C2/C(=O)C(=O)N(Cc3cccnc3)C2c2ccc(N(C)C)cc2)c(C)c1 (stereo unspecified) | 19.8% (inactive)
12 | CC(=O)Nc1ccc(NC(=O)CC2CCCC2)cc1 | -33.3% (inactive)
13 | Cc1ccccc1NC(=O)Cn1cc(C(=O)c2cccs2)c2ccccc21 | -22.9% (inactive)
14 | COc1ccc(N(C)S(=O)(=O)c2ccc3c(c2)CC(C)N3C(=O)C2CC2)c(OC)c1 (stereo unspecified) | -22.8% (inactive)
15 | COc1ccc(NC(=O)COC(=O)CNC(=O)C2CCCCC2)cc1 | 16% (inactive)
16 | Cc1nc2ccc(S(=O)(=O)N(CC(=O)Nc3ccc(F)cc3)Cc3ccccc3)cc2s1 | -20.3% (inactive)
17 | Cc1[nH]c2ccccc2c1[N+](=O)[O-] | 6.63% (inactive)
18 | CC(Nc1ccc(-c2nc(-c3ccco3)no2)cc1[N+](=O)[O-])c1ccccc1 (stereo unspecified) | 41.2% (inactive)
19 | COc1ccc(OCC(=O)Nc2ccc(NC(=O)c3ccco3)c(C)c2)cc1 | -98.9% (active)
20 | CCCN(C(=O)Cn1ncc2c([nH]c3ccc(C)cc32)c1=O)c1ccccc1C | -8.94% (inactive)
21 | COCCn1c(CCC(=O)Nc2cc(C)ccc2C)nc2cccnc21 | 5.25% (inactive)
22 | COc1ccc(-c2cc(NC=O)c3ncc(-c4cccc(C(=O)N(C)C)c4)n3c2)c(OC)c1 | 40.1% (inactive)
23 | Cc1ccc(NC(=O)c2oc3ccccc3c2NC(=O)Cc2cccs2)cc1 | 14.9% (inactive)

Row | Structure (SMILES) | activity change, negative = inhibition
24 | CCOc1ccc(CNC(=O)c2ccc3nc(CC)c(CC)nc3c2)cc1OC | -2.8% (inactive)
25 | COc1ccc(-c2nc(-c3ccccc3)no2)c(OC)c1 | -60.9% (active)
26 | OC[C@@H]1CN(Cc2ccc(-c3ccccc3)cc2)C[C@H](n2cnc3c(NC4CCCC4)ncnc32)O1 | -84.2% (active)
27 | CC(C)OC(=O)CN1CCN(c2ccc(Cl)cc2)CC1 | -25.8% (inactive)
28 | CC1=C(C)CC(C(=O)NNC(=O)c2ccccc2O)C(C(=O)O)C1 (stereo unspecified) | -89.9% (active)
29 | Cc1cc(C)c(NC(=O)CSc2nc3nccnc3c(=O)n2CCc2c[nH]c3ccccc23)c(C)c1 | -19.7% (inactive)
30 | Cc1ccc(-n2c(SCC(=O)Nc3cccc(F)c3)nc3c(oc4ccccc43)c2=O)cc1C | -8.05% (inactive)
31 | COc1cc(C2c3cc4c(cc3C(O)C3COC(=O)C23)OCO4)cc(OC)c1OC (stereo unspecified) | -89.9% (active)
32 | CCCCNc1ccc(-c2nc(-c3ccncc3)no2)cc1[N+](=O)[O-] | 14.6% (inactive)
33 | COc1cccc(C(O)Cc2nc3ccccc3n2C)c1OC (stereo unspecified) | 34.8% (inactive)
34 | COc1ccccc1NC(=O)C1CCN(C(=O)c2ccc(C(C)(C)C)cc2)CC1 | 28.4% (inactive)
35 | COc1ccc(Cl)cc1S(=O)(=O)N1CCC(c2ccncc2)CC1 | -32.1% (inactive)
36 | CCC(=O)NC(Nc1cc(C)ccn1)(C(F)(F)F)C(F)(F)F | 27.3% (inactive)
37 | COc1cc(C2C(C(=O)Nc3ccc(F)cc3)=C(C)Nc3nc(CCCO)nn32)cc(OC)c1OC (stereo unspecified) | 8.48% (inactive)
38 | COc1ccc(-c2c(C#Cc3ccccc3)c3ccccc3n2C)cc1 | -78.4% (active)
39 | O=C(COc1ccccc1)N1CCN=C1SCc1cccc(F)c1 | -11.8% (inactive)
40 | O=C(NC1=CC(=O)c2ccccc2C1=O)c1ccccc1 | -66.1% (active)
41 | O=C(O)c1ccc(CSc2nc3cccnc3n2Cc2cccc(F)c2)cc1 | 40.5% (inactive)
42 | CCCCc1c(-c2ccc(Br)cc2)ncn1CCc1ccccc1OC | -102% (active)
43 | O=C(NNC1=NCCC1)c1cccc(S(=O)(=O)N2CCCCC2)c1 | -11.4% (inactive)
44 | CCN(CC)c1ccc(C(=O)NNC(=O)CCc2nc3ccccc3c(=O)[nH]2)cc1 | -64.9% (active)
45 | CC(CC(=O)Nc1ccccc1)n1ccnc1 (stereo unspecified) | 39% (inactive)
46 | CN(Cc1ccccc1)C(=O)c1cn(C)c2ccc(S(=O)(=O)N3CCCCC3)cc2c1=O | -4.78% (inactive)

Row | Structure (SMILES) | activity change, negative = inhibition
47 | CCN(CC)CCn1c(=S)[nH]c2ncccc2c1=O | -27.4% (inactive)
48 | COc1ccc(NC(=O)CN2C(=O)C(c3ccccc3)=NC23CCCCCC3)cc1OC | -13.9% (inactive)
49 | CCOC(=O)c1nnn(-c2nonc2-n2cccc2)c1CN1CCOCC1 | -19.5% (inactive)
50 | CC1CN(C(=O)N2CCC(C(=O)NCc3cccs3)CC2)c2ccccc2O1 (stereo unspecified) | 8.43% (inactive)
51 | CC(C)(C)OC(=O)N[C@H](C(=O)OC(C)(C)C)c1ccc(Br)cc1 | -16.8% (inactive)
52 | NC1(C#Cc2ccc(F)c(-c3noc4ccccc34)c2)CCCCC1 | -18.5% (inactive)
53 | CCOC(=O)CN1C(C(=O)c2ccccc2)=C(OC(=O)C(C)(C)C)c2ccccc2S1(=O)=O | -14% (inactive)
54 | Fc1ccccc1N=C1Nc2cccc3cccc1c23 | -68.6% (active)
55 | COc1ccc(C(=O)c2oc3ccccc3c2NC(=O)COc2cccc(C)c2)cc1 | 9.86% (inactive)
56 | CCC1CN(S(=O)(=O)c2cc(-c3cc(C)no3)ccc2C)c2cc(C)ccc2O1 (stereo unspecified) | -36.6% (inactive)
57 | COc1ccc(Cl)cc1NC(=O)CCn1c(=O)c2cccn2c2ccccc21 | 4.3% (inactive)
58 | COc1ccc(C)cc1NC(=O)COCc1cc(-c2cccs2)on1 | -10.8% (inactive)
59 | CC(C)NC(=O)N1CCN(c2ccncc2S(=O)(=O)N2CCCCC2)CC1 | 9.43% (inactive)
60 | COc1ccc(OC)c(C2C3=C(N=c4s/c(=C\c5cccc(O)c5)c(=O)n42)c2ccccc2CC3)c1 (stereo unspecified) | -92.5% (active)
61 | CCc1cc2c(cc(C(=O)OC)n2Cc2nc(-c3ccc(C)cc3)oc2C)s1 | 4.7% (inactive)
62 | COc1ccc(/C(N)=N/OC(=O)Oc2ccccc2)cc1 | 9.17% (inactive)
63 | O=C(NCc1ccco1)/C(=C/c1cccc([N+](=O)[O-])c1)NC(=O)c1ccco1 | 20.5% (inactive)
64 | Cc1ccc(C)c(N2CCN(C(c3ccccc3)c3nnc(-c4ccccc4)o3)CC2)c1 (stereo unspecified) | 20.2% (inactive)
65 | Cc1cccc(N2CCN(C(=O)c3cnc(N4CCCC4)nc3C)CC2)c1C | -23.5% (inactive)
66 | COCCn1c(C)cc(C2=NNC(=Nc3ccc(F)cc3)SC2)c1C | -107% (active)
67 | Cc1ccc(CSc2nc3ccsc3c(=O)n2CCC(C)C)cc1 | -15.8% (inactive)
68 | O=C(COc1ccccc1Cl)Nc1ccccc1C(=O)NC1CC1 | -2.06% (inactive)
69 | CCC(=O)N1CCc2cc(Br)cc(S(=O)(=O)CCC(=O)NCCc3ccc(OC)c(OC)c3)c21 | 7.78% (inactive)

Row | Structure (SMILES) | activity change, negative = inhibition
70 | CC(=O)OC1CCC2(C)C(=CCC3C4CC(=O)N(O)C(=O)C4(C)CCC32)C1 (stereo unspecified) | 17.9% (inactive)
71 | CCOC(=O)c1ccc(NC(=O)CCS(=O)(=O)c2ccc(C)cc2)cc1 | 0% (inactive)
72 | COc1cc2ccccc2cc1C(=O)Nc1cccc(-c2nc3ccccc3o2)c1 | -27.9% (inactive)
73 | O=C(c1ccc(Cl)cc1)c1ccc(OCC(O)CN2CCCCC2)cc1 (stereo unspecified) | -63.1% (active)
74 | Cn1cc(C(=O)NCc2ccccc2F)cn1 | 3.61% (inactive)
75 | O=C(CSc1ncnc2sccc12)NC1CCS(=O)(=O)C1 (stereo unspecified) | -22.5% (inactive)
76 | COc1ccc(OCc2ccc(-c3nc(C#N)c(N4CCN(c5ccccc5)CC4)o3)o2)cc1 | 2.46% (inactive)
77 | O=C(NCCS(=O)(=O)NCc1ccc(F)cc1)c1ccccc1 | -9.67% (inactive)
78 | O=C(CSc1nnc2c(n1)[nH]c1ccccc12)NC1CCCCC1 | -65.5% (active)
79 | O=C(O)CCc1cccnc1 | -25.2% (inactive)
80 | Cc1cc(C)cc(NC(=O)CSc2nc(=O)n(CCN3CCOCC3)c3c2CCC3)c1 | 14.5% (inactive)
81 | O=C(COc1ncnc2ccccc12)NC(=O)NCc1ccccc1 | -32.5% (inactive)
82 | COc1cccc(CNS(=O)(=O)c2csc(C(N)=O)c2)c1 | -30.1% (inactive)
83 | Cc1ccc(-c2cc(=O)c3ccc(F)cc3[nH]2)cc1 | 3.06% (inactive)
84 | COc1ccc(S(=O)(=O)n2nc(C)c(S(=O)(=O)N3CCCCCC3)c2C)cc1 | -17.6% (inactive)
85 | CCOC(=O)CSc1nnc(CNC(=O)Cc2ccccc2)n1-c1ccccc1OC | -26.6% (inactive)
86 | CCOc1ccc(NC(=O)C2CCN(S(=O)(=O)c3cc(-c4noc(C)n4)ccc3C)CC2)cc1 | 10.9% (inactive)
87 | O=C(CCS(=O)(=O)c1cc(Br)cc2c1N(C(=O)C1CC1)CC2)Nc1ccc(Br)cc1F | -5.42% (inactive)
88 | CCOC(=O)c1cc2cc(-c3c(C(=O)OCC)oc4cc(O)cc(O)c4c3=O)ccc2o1 | -2.73% (inactive)
89 | O=C(c1ccc2c(c1)N(Cc1ccc(F)cc1)C(=O)c1ccccc1S2(=O)=O)N1CCN(c2ccccn2)CC1 | -76.7% (active) and -91.8% (active)
90 | COc1cc2c(cc1OC)C(=O)NCC(C)(C)O2 | -102% (active)
91 | CC1CCc2noc(NC(=O)c3ccc([N+](=O)[O-])cc3)c2C1 (stereo unspecified) | 26.6% (inactive)
